PLK1 PBD block: PLK1 (human) polo-box domain binding inhibition | P53350 | Plk1 PBD binding of FITC phosphopeptide, fluorescence polarization | Potency, µM, without a hit: max response, negative = inhibition, usual class: inhibitors | 360,000 compounds, 2.8% hits; also: series mostly up to about 57 µM; % is scaled to controls: 0 for no effect and ±100 for the full control effect; nearly all actives have a fitted effect of over 65% in size
Target sequence (P53350 whole entry, looked up, the tested form may be a part): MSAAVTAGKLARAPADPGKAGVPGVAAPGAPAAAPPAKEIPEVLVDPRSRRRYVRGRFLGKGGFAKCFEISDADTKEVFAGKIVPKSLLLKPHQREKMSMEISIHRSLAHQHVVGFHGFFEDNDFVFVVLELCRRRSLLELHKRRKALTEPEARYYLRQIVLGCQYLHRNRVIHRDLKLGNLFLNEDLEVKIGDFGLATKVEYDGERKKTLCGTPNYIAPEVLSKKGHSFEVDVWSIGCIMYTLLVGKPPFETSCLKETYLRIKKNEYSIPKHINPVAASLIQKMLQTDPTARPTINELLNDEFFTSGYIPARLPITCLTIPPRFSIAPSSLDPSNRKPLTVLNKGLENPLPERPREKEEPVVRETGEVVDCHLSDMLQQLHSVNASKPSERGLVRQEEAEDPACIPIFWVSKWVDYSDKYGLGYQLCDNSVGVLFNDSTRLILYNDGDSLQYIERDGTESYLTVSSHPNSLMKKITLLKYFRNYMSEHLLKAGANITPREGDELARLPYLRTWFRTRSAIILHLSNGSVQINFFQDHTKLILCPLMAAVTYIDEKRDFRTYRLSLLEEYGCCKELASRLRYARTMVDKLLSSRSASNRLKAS
HP1b binding inh: blocks HP1-beta chromodomain binding to methylated histone tails. AlphaScreen HP1-beta / biotin-H3K9me3 peptide binding. Potency, µM (titrated, usually from 114 µM), without a hit: at the top dose activity change, negative = inhibition, most hits filed as inhibitors. 390,000 compounds, 0.56% hits. AID 540317; also: nearly all actives have a fitted effect of over 70% in size
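Compound inhibition of the preformed complex between 50 nM HP1-beta and 50 nM biotinylated H3K9me3 peptide was read by AlphaScreen. Buffer was PBS pH 7.4 with 0.01% Tween-20. Incubations ran 30 min at room temperature, with 10 ug/mL donor/acceptor beads.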
JMJD2A Tudor: blocks the human JMJD2A Tudor domain; AID 504339; 390,000 compounds, 4.4% hits; Potency, µM (top dose mostly 114 µM), inactives show at the top dose activity change, negative = inhibition, usual class: inhibitors; AlphaScreen JMJD2A-Tudor / H3K4me3 peptide binding; also: % is scaled to controls: 0 for no effect and ±100 for the full control effect; nearly all actives have a fitted effect of over 50% in size
G9a inh: G9a (human) methyltransferase inhibition. Q96KQ7. G9a H3K9 monomethylation, AlphaScreen, 2 h. Potency, µM (series often up to 102 µM), inactives show top-dose activity, negative = inhibition, usual class: inhibitors. 350,000 compounds, 8.8% hits. AID 504332; also: % is scaled to controls: 0 for no effect and ±100 for the full control effect; nearly all actives have a fitted effect of over 75% in size
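AlphaScreen detection with an anti-monomethyl H3K9 antibody quantified product after a 2 h room-temperature reaction containing 500 nM biotinylated H3K9 peptide, 20 µM SAM and 20 nM enzyme, which had been preincubated 15 min with compound.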
BAZ2B inh: inhibitors of human BAZ2B bromodomain. Q9UIF8. 360,000 compounds, 4.4% hits. AlphaScreen BAZ2B-H3K14Ac peptide displacement. Potency, µM (highest dose often 114 µM), for the others: at the top dose activity change, negative = inhibition, actives largely listed as inhibitors. AID 504333; also: % is scaled to controls: 0 for no effect and ±100 for the full control effect; nearly all actives have a fitted effect of over 60% in size
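In this displacement format the biotinylated H3(5-23) peptide acetylated at Lys14 serves as ligand at 50 nM, with BAZ2B at 50 nM in PBS pH 7.4 containing 0.01% Tween-20. Donor and acceptor beads are 10 ug/mL final.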
Sfp inh: Sfp phosphopantetheinyl transferase inhibition; Biochemical Sfp PPTase activity, qHTS; Potency, µM, for inactives: largest response in the series, negative = inhibition, actives largely listed as inhibitors; 310,000 compounds, 3.5% hits; AID 1490;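 also: the enzyme is Sfp with the accession as filed and its product quenches rhodamine fluorescence; 0% = enzyme reaction without inhibitor and -100% = no enzyme wells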
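Buffer: 50 mM Hepes-Na pH 7.6, 10 mM MgCl2, 0.01% Nonidet P-40, 0.01% BSA. Enzyme 15 nM, pre-exposed to compound 15 min; substrates then added and fluorescence change tracked over 30 min.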
An asterisk follows results filed as active; ? = inconclusive; . = not tested or not shown; ! = a repeat was not active; [ ] = dose if it differs, or a comment. Rows were chosen to be rich in hits. Some 12% of all compounds tested hit in one or more screens of this group. Calls follow the shape of the dose curve; as a rule, active = well fitted curve in the direction sought with a large enough effect; inconclusive = small, poorly fitted or top-dose-only effect, or another doubt; inactive = no such curve, though single readings can be large; an effect the other way counts as inactive or inconclusive. Potency is read from the fitted curve at half-maximal effect.

SMILES	PLK1 PBD block	HP1b binding inh	JMJD2A Tudor	G9a inh	BAZ2B inh	Sfp inh
Cc1ccc[n+](C(C)C(=O)Nc2ccc(C)c([N+](=O)[O-])c2)c1 (centres undefined)	0%	12%	14%	11%	-1%	4%
O=C(Nc1cccc(C(=O)Nc2ccc(Br)cc2)c1)c1ccccc1	1%	32%	6%	24%[59 µM]	2%	16%
Cc1cc(NS(=O)(=O)c2ccc(NC(=O)COc3c(C)ccc(C)c3C)cc2)nc(C)n1	.	46%	-4%	?	-9%	.
Cc1cc(C(=O)N/N=C/C=C/c2ccccc2)n[nH]1	-2%	29%	-4%	4%	-16%	5%
CCn1c(SCC(=O)N/N=C(\C)c2ccco2)nnc1-c1ccccc1	-3%	39%	-17%	-1%	-18%	16%
COc1ccc2cc1Oc1ccc(cc1)C[C@H]1c3c(cc4c(c3Oc3cc5c(cc3OC)CCN(C)[C@@H]5C2)OCO4)CCN1C	-2%	?	35µM*	11µM*!	-38%	2%
C[C@@]12C(=O)Nc3ccc(F)cc3C(=O)N1[C@H]1c3cc(Cl)ccc3OC[C@@H]1[C@@H]2c1ccccc1	6%	3%	-32%	.	.	.
O=C1/C(=C\c2c(NCCOCCO)nc3ccccn3c2=O)SC(=S)N1Cc1ccco1	36%	-2%	-23%	40µM*	?	40µM*
O=C(c1ccc(Br)cc1)N1CCN(CCc2ccncc2)CC1	.	40%	-8%	4%[59 µM]	-21%	.
c1ccc(-n2cccc2CNC2CCCCC2)cc1	-15%	?	3.5µM*	?	?	-14%
COc1ccc(N2CCN(C(C)C(=O)N(C)Cc3ccccc3)CC2)cc1 (centres undefined)	-6%	-10%	-21%	50µM*	-13%	8%
COc1ccc(-c2cn3c(C)c(C(=O)N4CCc5ccccc5C4)sc3n2)cc1	-9%	-6%	?	35µM*	?	-9%
COc1cccc(CN2CCN(S(=O)(=O)c3ccc(NC(C)=O)cc3)CC2)c1OC	-3%	?	2.5µM*	-11%	-16%	19%
O=C(CCc1ccccc1)NC(c1cccs1)c1cc(Cl)c2cccnc2c1O (centres undefined)	-8%	31%	-21%	?	-18%	20%
CN(Cc1ccccc1)C(=O)c1ccc2c(c1)N(Cc1ccc(Cl)cc1)C(=O)c1ccccc1S2=O (centres undefined)	.	20%	-8%	-49%[59 µM]	-22%	.
CCN(CC)CCN(CC(=O)N(C1CCCCC1)C1CCCCC1)C(=O)c1cccnc1	-1%	36%	-9%	50µM*	?	-23%
COc1ccc(N=Cc2nc(-c3ccccc3)oc2OC(C)=O)cc1	?	49%	-20%	.	-1%	-6%
COc1ccc(N2C(=O)c3ccc(C(=O)OC(C)C)cc3C2=O)cc1	2.7µM*	?	?	-1%[59 µM]	4%	3%
NC(=S)NNc1c(F)c(F)c(F)c(F)c1F	27µM*	?	?	35µM*	-21%	40µM*
CCOc1cc2c3c(c1)C(C)=CC(C)(C)N3C(=O)C2=O	-3%	?	-27%	?	?	14%
COCC(C)n1c(SCC(=O)c2cc(C)n(C)c2C)nc2ccccc2c1=O (centres undefined)	2%	-28%	?	40µM*	50µM*	-19%
COc1ccc(S(=O)(=O)N2CCN(Cc3ccccc3)CC2)cc1OC	-3%	18%	-15%	.	-4%	1%
CC(=O)Nc1cccc(-c2ccnc3c2CC(C(=O)NCCc2ccccc2)O3)c1 (centres undefined)	-6%	.	.	.	.	.
CCOc1ccc(CCNC(=O)C2CCCN(S(=O)(=O)N(C)c3ccc(F)cc3)C2)cc1 (centres undefined)	.	25%	-13%	-24%[59 µM]	-10%	.
COc1ccc(-c2cn3c(C)c(C(=O)Nc4cc(NC(C)=O)ccc4OC)sc3n2)cc1	6%	5%	-12%	14µM*	-23%	79µM*
SMILES	PLK1 PBD block	HP1b binding inh	JMJD2A Tudor	G9a inh	BAZ2B inh	Sfp inh
COc1ccc(C)cc1NC(=O)COC(=O)c1ccc([N+](=O)[O-])o1	-18%	27%	-40%	-33%	9%	13%
CCn1c(=O)c2cc(C(=O)N3CCN(c4cccc(Cl)c4)CC3)sc2c2ccccc21	.	28%	-18%	?	-19%	.
CCCc1cc(=O)[nH]c(SCC(=O)N(CCOC)c2c(N)n(Cc3ccccc3)c(=O)[nH]c2=O)n1	0%	49%	-1%	50µM*	9%	.
CN(Cc1nc2ccccc2c(=O)[nH]1)Cc1nc2ccsc2c(=O)[nH]1	2%	14%	79µM*	24%	40µM*	19%
O=C(CCN1C(=O)c2ccccc2C1=O)CN1CCOCC1	0%	-7%	-32%	50µM*	6%	9%
CCc1ccc(NC(=O)Nc2cccc(OC)c2)cc1	-14%	36%	-8%	7%	-15%	20%
CCOc1ccc(NC(=O)C(C)N2C(=O)c3ccccc3S2(=O)=O)cc1 (centres undefined)	0%	37%	-11%	-4%	11%	.
Cc1ccccc1NC(=O)CCCNC(=O)c1ccc(Cl)cc1	-1%	3%	-9%	?	-2%	0%
COc1ccc(NC(C)=O)cc1NC(C)c1nc2sc(C)c(C)c2c(=O)[nH]1 (centres undefined)	-1%	-25%	-34%	?	?	?
CCOc1ccc(S(=O)(=O)NCC(c2ccc3c(c2)OCO3)N2CCN(C)CC2)cc1 (centres undefined)	-9%	4%	-21%	-21%[0.501 µM]	-13%	.
COc1ccc(-c2cc(C(F)(F)F)n3ncc(C(=O)NCC4CCCO4)c3n2)cc1 (centres undefined)	7.5µM*	-12%	8%[11.4 µM]	-8%[59 µM]	0%	12%
O=C(NCC1CCCO1)c1ccc2c(=O)n(-c3ccc(F)cc3)c(=S)[nH]c2c1 (centres undefined)	2%	62%	-8%	?	-13%	1%
COc1cccc(/C=C2\C(=O)N(c3cccc(C)c3)C(=O)c3ccccc32)c1	2.7µM*	-14%	-31%	18µM*	?	-15%
COc1ccc(NC(=O)C2CCCN(C(=O)Nc3ccc(F)cc3)C2)cc1 (centres undefined)	-5%	13%[57 µM]	-9%	20%	-18%	6%
Cc1oc(-c2ccc3ccccc3c2)nc1CN(C)C(C)c1ccncn1 (centres undefined)	0%	-6%	?	?	-30%	22µM*
CCc1ccccc1OCCCN1CCCC1	1%	-15%	-89%	50µM*	?	-2%
O=C(CNc1cc(S(=O)(=O)N2CCOCC2)ccc1N1CCCC1)Nc1ccc(Cl)cc1F	-3%	.	.	.	.	.

Screening data (PubChem)
